# Out of some 52,000 compounds screened, about 4,300 (8.3%) were called active. Cut-off read from the data, not from the text of the source: active = survival mostly below about 52% (no sharp cut-off); inactive = mostly above about 56%. The full list was thinned out, with actives kept by preference.
# Tested on: DeltatarO mutant
# Test: S. aureus survival, RN4220 and DeltatarO strains – OD600, teichoic acid synthesis inhibitors, primary screen (AID 463173)
# Settings: S. aureus RN4220 wild type/DeltatarO growth, OD600, 18 h, stronger effect = lower value, screened at 18.75 µg/mL (by protocol)
row,Structure (SMILES),survival
1,COc1cc(C2c3c(-c4c(C)cc(C)cc4O)n[nH]c3C(=O)N2Cc2ccco2)cc(OC)c1OC (stereo not given),67% (inactive)
2,CCc1ccc(CNC(=O)c2c(C)oc3ncnc(N4CCOCC4)c23)cc1,128% (inactive)
3,Cc1cccc(OCC(=O)Nc2cccc(-c3nc4ccccc4s3)c2)c1,7% (active)
4,COc1ccccc1NC(=O)N1c2ccccc2Sc2ccccc21,-6% (active)
5,CCN(C(=O)Cn1nnc2sc(-c3ccccc3)cc2c1=O)c1cccc(C)c1,50% (active)
6,Cc1ccc(OCC(=O)Nc2c(Cl)ccc3nsnc23)cc1C,71% (inactive)
7,CCCN(C(=O)c1cc2c(=O)oc3ccc(C)cc3c2s1)c1ccc(OCC)cc1,48% (inactive)
8,O=C(CSc1nc2c([nH]c3ccccc32)c(=O)n1-c1ccc(Cl)cc1)N1CCCCCC1,76% (inactive)
9,Cc1cc(C)c(NC(=O)CSc2nc3ccncc3[nH]2)c(C)c1,119% (inactive)
10,CCOc1ccc(-n2c(=O)c3c4c(sc3n(CC(=O)NC(C)CC)c2=O)CCC4)cc1 (stereo not given),142% (inactive)
11,CC(=O)Nc1ccc(NC(=O)c2cc3c(=O)n(Cc4cccnc4)ccc3nc2C)cc1,57% (inactive)
12,CCCCNc1oc(-c2ccc(COc3ccccc3C)o2)nc1C#N,112% (inactive)
13,CCCCN(CCCC)S(=O)(=O)c1ccc2oc(C(=O)NCc3ccccc3)c(C)c2c1,99% (inactive)
14,CCC(CC)C(=O)Nc1cccc(-c2nc3cccnc3s2)c1,80% (inactive)
15,CCCn1c(-c2ccc(S(=O)(=O)N3CCOCC3)cc2)csc1=Nc1ccc(OCC)cc1,70% (inactive)
16,COc1ccc(NC(=O)c2csnn2)cc1Cl,86% (inactive)
17,COc1ccccc1CNC(=O)c1ccc2c(c1)N(Cc1cccc(C)c1)C(=O)c1ccccc1S2(=O)=O,87% (inactive)
18,COCCCNC(=O)Nc1cc(C(=O)NCc2ccc(OC)cc2)ccc1N1CCCC1,67% (inactive)
19,CC(=O)c1cccc(Nc2nc(-c3cccc(C)c3)nc3ccccc23)c1,4% (active)
20,O=C(Cn1nc(-c2ccc(Cl)cc2)c2ccccc2c1=O)Nc1cccc(Br)c1,28% (active)
21,COc1ccc(OC)c(CNc2ncnc3onc(C)c23)c1,129% (inactive)
22,COc1ccc(-c2noc(CN(C(=O)c3ccc(C)cc3C)C(C)C)n2)cc1,-3% (active)
23,COc1ccc2sc(N(Cc3cccnc3)C(=O)c3cccs3)nc2c1,76% (inactive)
24,COC(=O)c1cc2oc3ccccc3c2n1Cc1ccccc1Cl,72% (inactive)

row,Structure (SMILES),survival
1,Cc1ccccc1Nc1c(-c2c[nH]c3ccccc23)nc2ccccn12,69% (inactive)
2,Cc1ccccc1OCc1cc(=O)n2c(-c3ccccc3)csc2n1,69% (inactive)
3,COc1cccc(NC(=O)C2CCCN(S(=O)(=O)c3c(C)nn(C)c3C)C2)c1 (stereo not given),87% (inactive)
4,COc1cc(C(=O)Nc2ccccc2-c2nc(-c3ccccc3)no2)cc(OC)c1OC,66% (inactive)
5,Cc1ccc(C)c(NC(=O)n2ncc3cc(Cl)ccc32)c1,82% (inactive)
6,CC(=O)Oc1ccc(C(=O)NC2CCSC2=O)cc1 (stereo not given),72% (inactive)
7,Cc1c(Cl)cccc1-n1ncc(C(=O)NC2CCCCC2)c1C1CCN(C(=O)OC(C)(C)C)CC1,94% (inactive)
8,COc1ccc(CNC(=O)CN(c2ccccc2)S(=O)(=O)N(C)C)cc1,145% (inactive)
9,Cn1c(=O)c2c(-c3ccc(Br)cc3)n(Cc3ccc(F)cc3)cc2n(C)c1=O,49% (active)
10,CCOC(=O)C(C)NC(=O)c1cc2c(=O)[nH]c3ccc(C)cc3c2s1 (stereo not given),57% (inactive)
11,O=C(NCCCN1CCN(c2ccc(F)cc2)CC1)c1cc2c(s1)-c1ccccc1OC2,55% (active)
12,CCN1C(=O)c2ccccc2Sc2ccc(NC(=O)c3ccc(C#N)cc3)cc21,102% (inactive)
13,COc1ccc(CCNC(=O)c2cc3sccc3n2Cc2ccc(Cl)cc2)cc1OC,88% (inactive)
14,Cc1ccc(C)c(NC(=O)CN(C)S(=O)(=O)c2cccc3cccnc23)c1,85% (inactive)
15,COc1cccc(CNC(=O)Cn2nc(N3CCN(c4ccccc4OC)CC3)ccc2=O)c1,86% (inactive)
16,COC(=O)c1ccc(-n2c(/C=C/c3cc(OC)c(OC)c(OC)c3)nc3cc(Cl)ccc3c2=O)cc1,80% (inactive)
17,Cc1ccccc1OC(=O)CSc1nnc(-c2ccc(F)cc2)o1,63% (inactive)
18,Cc1ccc(Cl)cc1Nc1nc2ccccc2c2nncn12,104% (inactive)
19,O=C(c1ccc2c(c1)N(Cc1cccc(Cl)c1)C(=O)c1ccccc1S2(=O)=O)N1CCCC1,115% (inactive)
20,CCOc1cc(C2c3c(oc4ccccc4c3=O)C(=O)N2Cc2ccc3c(c2)OCO3)ccc1O (stereo not given),81% (inactive)
21,COC(=O)c1cc2sc(C)cc2n1Cc1nc(-c2ccc(C)cc2)oc1C,109% (inactive)
22,Oc1ccc(NCc2ccccc2OCc2ccccc2Cl)cc1,52% (active)
23,Cc1ccc(-n2nnc(-c3nsc(NC(=O)c4cccc(Cl)c4)n3)c2C)cc1C,76% (inactive)
24,COc1ccc(-c2noc(CN(C)S(=O)(=O)c3c(C)cc(C)cc3C)n2)cc1OC,45% (inactive)

row,Structure (SMILES),survival
1,CCOC(=O)c1cc2oc(C)cc2n1CCCN1C(=O)c2ccccc2C1=O,0% (active)
2,CCC(Sc1nncn2c1cc1oc(C)cc12)C(=O)Nc1ccc(F)cc1 (stereo not given),54% (inactive)
3,CCc1cc(=O)[nH]c(SCc2nc(-c3ccccc3C)no2)n1,84% (inactive)
4,CC(=O)N1CCc2c(sc3c2c(=O)n(-c2ccccc2)c(=O)n3CC(=O)Nc2ccccc2C)C1,71% (inactive)
5,CC(C)Oc1cccc(C(=O)Nc2ccc3oc(-c4cccc(Cl)c4)nc3c2)c1,28% (active)
6,COc1ccc(CNC(=O)Cc2c(C(=O)O)c(C)cn2C)cc1,94% (inactive)
7,Cn1c(=O)n(C)c2cc(N3CCOCC3)c(NC(=O)c3ccccc3Br)cc21,82% (inactive)
8,CCn1cc2c(n1)-c1c(oc(C(=O)Nc3cccc(C)c3C)c1C)CC2,95% (inactive)
9,Cc1csc2nc(-c3cccc(NC(=O)c4c(F)cccc4F)c3)cn12,128% (inactive)
10,COc1ccc(-c2nc(SCC(=O)NC(C)CCc3ccccc3)n[nH]2)cc1 (stereo not given),17% (active)
11,Cc1ccc(SCc2nc(-c3ccc(C(=O)NCc4ccc(Cl)cc4)cc3)oc2C)cc1,76% (inactive)
12,CCc1c(C)nc2nncn2c1Nc1ccc(Cl)cc1,91% (inactive)
13,Cc1ccc(-c2nnc(Nc3ccccc3)c3ccccc23)cc1S(=O)(=O)N1CCN(C)CC1,86% (inactive)
14,COc1ccc(-c2cc3c(=O)n(CC(=O)Nc4cc(C)ccc4C)ccn3n2)cc1,88% (inactive)
15,COc1cccc(C(=O)CC2(O)C(=O)N(Cc3ccccc3)c3ccccc32)c1 (stereo not given),175% (inactive)
16,CCOC(=O)c1[nH]c2ccccc2c1NC(=O)c1cc(OC)cc(OC)c1,48% (active)
17,Cc1cccc(NC(=O)COC(=O)CCCC2=NS(=O)(=O)c3ccccc3N2)c1,-2% (active)
18,CC1=C(c2ccc(C)c(C)c2)S(=O)(=O)N=C1N1CCC(C(=O)N2CCC(C)CC2)CC1,72% (inactive)
19,COc1ccc(OCC(=O)Nc2ccc3oc(-c4ccncc4)nc3c2)cc1,87% (inactive)
20,Cc1cccc(NC(=O)C(=O)NCC(c2cccnc2)N2CCc3ccccc32)c1C (stereo not given),53% (inactive)
21,CCOc1ccc(/C=C(\C#N)c2nc(-c3cc4ccccc4oc3=O)cs2)c(OCC)c1,81% (inactive)
22,Cc1ccc(NC(=O)CSc2nc3ccccc3nc2Cc2ccccc2F)cc1F,107% (inactive)
23,Cc1ccc(C)c(CNC(=O)CN2C(=O)CSc3ccc(S(=O)(=O)N(C)C)cc32)c1,87% (inactive)
24,CSc1ccc(C2c3c(oc4cc(C)cc(C)c4c3=O)C(=O)N2Cc2ccco2)cc1 (stereo not given),57% (inactive)

row,Structure (SMILES),survival
1,CCOc1ccccc1NC(=O)C1CCN(S(=O)(=O)c2ccc3c(c2)CCCN3C(C)=O)CC1,75% (inactive)
2,CCc1ccc(NC(=O)c2cc(S(=O)(=O)N3CCCCC3)c[nH]2)cc1,105% (inactive)
3,Cc1nc2c3cccnc3nn2c(C)c1CCC(=O)NCc1ccccc1,110% (inactive)
4,Cn1c(=O)cc(SCC(=O)NCc2ccc(F)cc2)c2ccc(Cl)cc21,91% (inactive)
5,CCOC(=O)Cc1c(C)nc2c(-c3ccc(Cl)cc3)c(C(F)(F)F)nn2c1C,63% (inactive)
6,Cc1ccc(Cl)cc1NC(=O)Cn1cc2c(n1)CCCCC2,68% (inactive)
7,CCOC(=O)c1cnc2c(Cl)cc(Cl)cc2c1Nc1cc(C(=O)O)ccc1C,60% (inactive)
8,COc1cccc(NC(=O)c2csc3c2CCCCC3)c1,37% (active)
9,CCOc1ccc(C2C(=O)N(C3CCCCCC3)CC(=O)N2Cc2ccc(F)cc2)cc1OC (stereo not given),117% (inactive)
10,Cn1cc(C(=O)NCCc2ccccc2)c(=O)c2cc(S(=O)(=O)N3CCCCCC3)ccc21,68% (inactive)
11,Cc1ccc(-c2nnc(SCC(=O)N3CCCc4ccccc43)o2)cc1,63% (inactive)
12,CC(C)NC(=O)c1ccc(Cn2c(=O)c3cccn3c3cccnc32)cc1,44% (active)
13,COc1cc(S(=O)(=O)N2CCN(c3ccccc3F)CC2)c(OC)cc1Cl,87% (inactive)
14,O=C(Nc1ccc(Cl)cc1F)c1cc(S(=O)(=O)NCc2ccc3c(c2)OCO3)ccc1F,77% (inactive)
15,Nc1nnc2c(Nc3ccccc3)nc3nonc3n12,86% (inactive)
16,CCCCc1cc(O)c(CCCC)c(O)c1,12% (active)
17,COCCCNC(=O)CCC(=O)NNc1nc2ccccc2c2nc(-c3ccccc3)nn12,100% (inactive)
18,O=C1Nc2ccccc2C1=Nc1ccc(Br)cc1,74% (inactive)
19,COc1cccc(N2C(=O)CSC23C(=O)N(Cc2ccccc2)c2ccccc23)c1 (stereo not given),80% (inactive)
20,O=C(Cn1c(=O)n(-c2ccc(Cl)cc2)c(=O)c2c3c(sc21)CCCCC3)Nc1cccc(Cl)c1,84% (inactive)
21,CC(C)(C)OC(=O)N1C(C(=O)O)CSC1c1cccc(Br)c1 (stereo not given),101% (inactive)
22,O=C(CCc1ccccc1)N/N=C/c1ccco1,104% (inactive)
23,O=C(CSc1oc(-c2ccc(F)cc2)nc1S(=O)(=O)c1ccc(Cl)cc1)c1ccccc1,45% (active)
